Screening results as filed in PubChem.
Shown are actives, neighbours in structure and some others; about 7.2% of the full set was active somewhere.
NPR1 antag: human Npr1 receptor antagonism | AID 1347048 | 1.6% of 76,000 active | P16066 | Potency, µM (titrated, usually from 46.3 µM), without a hit: at the highest dose activity change, negative = inhibition, most hits filed as inhibitors | HEK293 hNpr1 GloSensor cGMP, ANP-stimulated luminescence; calls by dose curve; also: nearly all actives have a fitted effect of over 60% in size
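HEK293 cells stably expressing human Npr1 and cGMP GloSensor pGS-40F, loaded 2 h with 2% GloSensor reagent, given compound 30 min at room temperature. Luminescence read before and 20 min after 0.1 nM hNppA.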
3T3 cytotox: NIH 3T3 cell cytotoxicity. NIH 3T3 viability, CellTiter-Glo ATP luminescence, 48-72 h. Potency, µM (series often up to 96.7 µM), inactives show at the top dose activity change, negative = cytotoxicity, usual class: inhibitors. 4.3% of 94,000 active. AID 1345082; also: nearly all actives have a fitted effect of over 55% in size
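Luminescent ATP readout (CellTiter-Glo, 10 min RT) after 48 or 72 hr compound exposure of NIH 3T3 cells seeded at 400 cells/well in 1536-well format; quantitative HTS.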
SNCA viab count: cell viability loss counter-screen. HEK-293-SNCA-luc viability, GF-AFC fluorescence, 24 h. Potency, µM (series often up to 57.1 µM), for inactives: at the top dose activity change, negative = cytotoxicity, actives largely listed as cytotoxic. 0.12% of 150,000 active;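 also: 0% = DMSO-treated cells and -100% = medium-only wells without cells; nearly all actives have a fitted effect of over 30% in size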
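HEK-293-SNCA-luc cells (1500/well) plated 24 h, then exposed 24 h to a dilution series; GF-AFC added 30 min at 37C, fluorescence 405/540 nm; normalised to medium-only and DMSO wells, Hill fit.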
FLuc inh: Photinus pyralis luciferase inhibition | P08659 | Potency, µM (doses to about 115 µM), usual class: inhibitors | 2.5% of 76,000 active | purified P. pyralis luciferase, luminescence, biochemical; also: nearly all actives have a fitted effect of over 65% in size
Target sequence (P08659 whole entry, looked up): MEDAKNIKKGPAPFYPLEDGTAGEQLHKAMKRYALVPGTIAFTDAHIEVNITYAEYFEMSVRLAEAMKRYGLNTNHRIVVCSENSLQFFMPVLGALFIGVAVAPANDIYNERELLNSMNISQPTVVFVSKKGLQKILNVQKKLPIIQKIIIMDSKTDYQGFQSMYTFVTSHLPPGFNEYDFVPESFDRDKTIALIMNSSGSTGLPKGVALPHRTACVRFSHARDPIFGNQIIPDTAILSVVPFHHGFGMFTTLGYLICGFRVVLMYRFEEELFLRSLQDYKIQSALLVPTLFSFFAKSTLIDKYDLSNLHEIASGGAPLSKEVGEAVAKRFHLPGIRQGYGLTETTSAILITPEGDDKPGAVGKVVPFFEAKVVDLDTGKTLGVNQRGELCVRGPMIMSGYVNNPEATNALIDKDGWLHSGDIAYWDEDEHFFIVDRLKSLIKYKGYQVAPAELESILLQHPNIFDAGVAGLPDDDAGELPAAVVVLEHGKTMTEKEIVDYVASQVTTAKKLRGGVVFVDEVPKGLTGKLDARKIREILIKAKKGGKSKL
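Purified P. pyralis luciferase (10nM final) in 50mM Tris acetate pH 7.5, 10mM Mg acetate, 0.01% Tween-20, 0.05% BSA with 10uM D-luciferin and 10uM ATP. Compounds titrated qHTS. Luminescence imaged on CCD.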
HEK293 tox: kills HEK 293 cells; HEK 293 viability, ATP luminescence (CellTiter-Glo), 48-72 h; 6.6% of 94,000 active; Potency, µM (doses to about 115 µM), for inactives: at the top dose activity change, negative = cytotoxicity, hits mostly inhibitors; also: nearly all actives have a fitted effect of over 60% in size
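qHTS cytotoxicity; HEK 293, 250 cells/well; compound pinned; 48 or 72 hr, 37 degree Celsius, 5% CO2, 95% humidity; CellTiter-Glo, 10 min RT; luminescence (ATP).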
SNCA expr inhib: reduces expression of the alpha-synuclein gene; Potency, µM (highest dose often 57.2 µM), for inactives: at the highest dose activity change, negative = inhibition, most hits filed as inhibitors; HEK-293 SNCA-luciferase knock-in, luminescence, 24 h; 0.17% of 140,000 active;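 also: plate controls were DMSO cells for no effect and cell-free wells for full effect; nearly all actives have a fitted effect of over 45% in size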
Active calls of the source: *; i = inactive; ? = inconclusive; . = no result given; [ ] = another dose, or the depositor's remark. Unless noted, calls follow the shape of the dose curve; as a rule, active = well fitted curve in the direction sought with a large enough effect; inconclusive = small, poorly fitted or top-dose-only effect, or another doubt; inactive = no such curve, though single readings can be large; an effect the other way counts as inactive or inconclusive. Unless noted, % is scaled to controls: 0 for no effect and ±100 for the full control effect; potency is read from the fitted curve at half-maximal effect.

SMILES	NPR1 antag	3T3 cytotox	SNCA viab count	FLuc inh	HEK293 tox	SNCA expr inhib
COc1ccccc1-c1nc(C(=O)NCCc2ccc(Cl)cc2)n2ccncc12	.	28.2µM*	7.9%	.	?	-12.5%
COCCNc1ncc(-c2ccc(SC)cc2)c2c1OCC2	3.0%[70.6 µM]	?	-0.8%[87.6 µM]	?	?	134.4%[87.6 µM]
CCOc1cc(=O)n2c(c1C(=O)Nc1ccccc1)CCCCC2	3.9%	i	-4.7%	i	-2.5%	0.5%
Cc1ccc(CN(C(=O)c2ccco2)c2ccc(CC(=O)N(C)Cc3ccccc3)cc2)cc1	-20.3%	?	?	i	31.6µM*	-32.1%
CCc1ccc(S(=O)(=O)N2CCC(OC3CCN(Cc4ccccc4)CC3)CC2)cc1	-0.7%	35.5µM*	-15.0%	i	?	11.0%
O=C(N[C@H]1CO[C@H]2[C@@H]1OC[C@@H]2Nc1nccc(-c2ccc(-c3ccccc3)cc2)n1)C1CC1	?	-9.1%	-2.1%	i	?	-7.5%
CC1(C(=O)NC2CCOCC2)CN(Cc2ccccc2)Cc2ccc(Nc3ccccc3)nc21 (stereo unspecified)	-12.6%	31.6µM*	?	i	?	-28.6%
COc1cccc(-c2ncc3c(n2)OCCN(Cc2ccc(F)cc2F)C3=O)c1F	-9.6%[70.6 µM]	-17.4%[138 µM]	-6.2%[87.6 µM]	15.8µM*	?	86.6%[87.6 µM]
COc1ccc(Nc2ccnc(N3CCN([S+](=O)([O-])c4cccc(C(F)(F)F)c4)CC3)n2)cc1	.	?	?	.	31.6µM*	?
COCCOCC(=O)N1CC(Oc2ccc(-c3noc(-c4ccccc4)n3)cc2)C1	10µM*	?	-9.2%	?	?	-1.0%
O=C(N1CCCCC1)N1CCN(c2cc(Cl)ncn2)C(=O)C1	.	?	-4.6%	.	-21.5%	-4.3%
CC(C)N1C(=O)C2(CCCC2)C1C(=O)Nc1cccc(OC(F)(F)F)c1 (stereo unspecified)	2.0%	-9.1%	3.1%	i	-7.8%	7.8%
Cn1nc(-c2cccc(F)c2)c(N2CCCC2)c1NC(=O)NCc1ccccc1	.	?	13.0%	.	50.1µM*	14.8%
CN1c2ncccc2CN(Cc2ccccc2O)CC[C@H]1CO	-0.2%[70.6 µM]	-9.9%[138 µM]	-0.4%[87.6 µM]	i	0.6%[172 µM]	-20.7%[87.6 µM]
c1ccc(-c2cnc(Nc3ccncc3)c3c2CCO3)cc1	25.1µM*	44.7µM*	-25.5%[87.6 µM]	28.2µM*	79.4µM*	52.4%[87.6 µM]
O=C(NCc1ccc(F)cc1)c1cc(-c2ccc(Cl)cc2Cl)c2nncn2n1	.	44.7µM*	-15.2%[12.5 µM]	.	89.1µM*	?
O=[S+]1([O-])NCC2(CCN(Cc3cccc4ccccc34)CC2)Nc2ccccc21	12.0%	?	-7.0%	i	?	-20.1%
C[S+](=O)([O-])CCn1ncc2cc(OCC3CCN(Cc4ccccc4)CC3)ccc21	6.0%[70.6 µM]	?	2.0%[87.6 µM]	i	?	?
Cn1ccc(CN2CCC3(C2)NC(=O)c2ccccc2CO3)c1 (stereo unspecified)	0.0%[70.6 µM]	-19.1%[138 µM]	0.1%[87.6 µM]	i	?	47.6%[87.6 µM]
O=C(c1ccc2ccccc2c1)N1C[C@@H]2C[C@H](C1)c1ccc(NS(=O)(=O)Cc3ccccc3)c(=O)n1C2	3.3%	79.4µM*	-28.4%	i	?	-1.1%
O=C1CC(c2ccccc2)N(C(=O)CNC(=O)c2[nH]nc3c2CCc2ccccc2-3)CCCCCN1 (stereo unspecified)	-0.8%	?	-3.5%	i	?	10.5%
CC(C)c1nc2c(c(-c3ccc(O)cc3)n1)CN([S+](=O)([O-])c1cccc(C(F)(F)F)c1)CC2	14.0%	17.8µM*	-22.1%	i	?	-12.0%
COc1ccc(CNC(=O)C2CCN(Cc3ccccc3-c3ccccc3F)CC2)cc1	.	?	.	.	44.7µM*	.
Cc1ccc(C)c(-c2cc3c(=O)n(CCNC(=O)c4ccc5ccccc5n4)ccn3n2)c1	-18.5%	?	-1.5%	i	35.5µM*	-11.6%
COc1ccc(Nc2ccnc(N3CCC(NC(=O)C4CCCC4)CC3)n2)cc1	.	?	0.8%[12.5 µM]	.	50.1µM*	-18.5%
